Measurements reported in PubChem BioAssay (EPA / NIEHS).
Inconclusive results are not listed. Active and inactive are the calls of the source. The calls were made as follows, unless noted: active = hit-call score of the fitted dose curve at least 0.9, where 1 is the maximum; inconclusive = response in the unintended direction; inactive = score below 0.9.

Legend:
[1] = BSK_3C_Proliferation: Cell Proliferation Assessment in the BioMAP Diversity Plus: 3C Assay (AID 2283006; active = hit-call score of the fitted dose curve at least 0.9, where 1 is the maximum; inactive = score below 0.9;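 as to AC50: potency may reflect either rise or fall in cell number versus DMSO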); conditions: primary human endothelial cells (HUVEC)
Summary of the method: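 Subconfluent HUVEC (3C system) cultured with chemical; relative cell number read at 48 h by sulforhodamine B total-protein staining (0.1% SRB after 10% TCA fixation, 560 nm). Bidirectional fit relative to DMSO.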

[2] = biological target: Peroxisome proliferator-activated receptor gamma (Homo sapiens) (UniProt P37231); assay: ATG_PPARg_TRANS: Attagene TRANS-FACTORIAL HepG2 Assay for human Peroxisome Proliferator-activated Receptor-gamma (PPARg) (AID 2283007)
Peroxisome proliferator-activated receptor gamma (Homo sapiens), sequence (P37231 whole entry, looked up, the tested form may be a part): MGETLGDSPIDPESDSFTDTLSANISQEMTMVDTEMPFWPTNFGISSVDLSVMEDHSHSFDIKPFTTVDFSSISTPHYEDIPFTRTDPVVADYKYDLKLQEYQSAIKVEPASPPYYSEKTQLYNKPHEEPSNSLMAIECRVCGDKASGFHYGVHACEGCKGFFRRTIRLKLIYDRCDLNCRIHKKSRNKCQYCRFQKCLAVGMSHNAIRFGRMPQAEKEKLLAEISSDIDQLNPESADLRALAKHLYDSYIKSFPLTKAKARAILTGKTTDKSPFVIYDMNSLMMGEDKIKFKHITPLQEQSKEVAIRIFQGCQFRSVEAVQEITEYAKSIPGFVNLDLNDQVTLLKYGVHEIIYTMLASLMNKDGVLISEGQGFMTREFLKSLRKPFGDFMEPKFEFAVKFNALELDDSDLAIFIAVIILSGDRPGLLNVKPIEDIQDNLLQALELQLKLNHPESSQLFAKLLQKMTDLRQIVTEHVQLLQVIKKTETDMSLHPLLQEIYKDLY
Summary of the method: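 Gain-of-signal endpoint relative to DMSO, derived from reporter mRNA levels quantified by RT-PCR and capillary electrophoresis. Cells were HepG2 transiently expressing a chimeric NR-Gal4 construct with GAL4-UAS reporters, exposed to chemicals for 24 h.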

[3] = biological target: Retinoic acid receptor RXR-alpha (Homo sapiens) (UniProt P19793); assay: ATG_RXRa_TRANS: Attagene TRANS-FACTORIAL HepG2 Assay for human Retinoid X Receptor alpha (RXRa) (AID 2283012)
Retinoic acid receptor RXR-alpha (Homo sapiens), sequence (P19793 whole entry, looked up, the tested form may be a part): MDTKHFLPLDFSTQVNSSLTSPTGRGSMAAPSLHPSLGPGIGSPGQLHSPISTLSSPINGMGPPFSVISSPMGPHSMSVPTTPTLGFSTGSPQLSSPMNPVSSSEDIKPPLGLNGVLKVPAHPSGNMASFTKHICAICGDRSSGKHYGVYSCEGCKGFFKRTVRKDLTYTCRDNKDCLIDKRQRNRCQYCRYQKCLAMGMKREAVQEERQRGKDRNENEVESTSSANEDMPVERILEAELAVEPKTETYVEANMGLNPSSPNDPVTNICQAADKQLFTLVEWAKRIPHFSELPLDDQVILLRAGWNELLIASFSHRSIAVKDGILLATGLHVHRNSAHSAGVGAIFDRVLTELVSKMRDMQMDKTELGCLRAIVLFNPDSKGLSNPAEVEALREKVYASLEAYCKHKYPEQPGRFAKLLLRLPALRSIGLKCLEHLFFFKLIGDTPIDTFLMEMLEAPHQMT
Summary of the method: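 HepG2 cells transiently transfected with GAL4-UAS reporter units and chimeric RXRa-Gal4 protein, treated 24 h. Reporter mRNA measured by RT-PCR, fluorescent labelling, HpaI digestion and capillary electrophoresis. Induction fitted against DMSO.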

[4] = biological target: human Retinoid X Receptor beta (RXRb), RXRB (gene 6257) (UniProt P28702); assay: ATG_RXRb_TRANS: Attagene TRANS-FACTORIAL HepG2 Assay for human Retinoid X Receptor beta (RXRb) (AID 2283013)
human Retinoid X Receptor beta (RXRb), RXRB (gene 6257), sequence (P28702 whole entry, looked up, the tested form may be a part): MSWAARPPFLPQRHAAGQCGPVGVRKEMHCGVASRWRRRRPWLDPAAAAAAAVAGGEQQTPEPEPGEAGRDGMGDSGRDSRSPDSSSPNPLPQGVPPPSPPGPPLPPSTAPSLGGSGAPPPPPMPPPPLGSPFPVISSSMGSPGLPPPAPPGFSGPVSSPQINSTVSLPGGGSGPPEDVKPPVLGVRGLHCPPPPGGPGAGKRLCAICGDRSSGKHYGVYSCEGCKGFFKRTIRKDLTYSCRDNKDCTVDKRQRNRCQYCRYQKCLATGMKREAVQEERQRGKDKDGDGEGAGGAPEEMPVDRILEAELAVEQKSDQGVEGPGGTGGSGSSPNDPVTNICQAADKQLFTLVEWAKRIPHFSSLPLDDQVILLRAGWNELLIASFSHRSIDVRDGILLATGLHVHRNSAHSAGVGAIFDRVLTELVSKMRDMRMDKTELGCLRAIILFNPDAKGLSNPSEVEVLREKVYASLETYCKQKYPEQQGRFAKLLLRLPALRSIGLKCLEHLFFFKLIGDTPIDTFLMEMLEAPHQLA
Summary of the method: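 HepG2 cells were transiently transfected with multiplexed GAL4-UAS reporters and a chimeric RXRb-Gal4 construct, then exposed for 24 h. Reporter mRNA was quantified by RT-PCR, FAM labeling, HpaI digestion and capillary electrophoresis; gain of signal was scored against DMSO.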

[5] = biological target: human Thyroid Receptor alpha (THRa1), THRA (gene 7067) (UniProt P10827); assay: ATG_THRa1_TRANS: Attagene TRANS-FACTORIAL HepG2 Assay for human Thyroid Receptor alpha (THRa1) (AID 2283014)
human Thyroid Receptor alpha (THRa1), THRA (gene 7067), sequence (P10827 whole entry, looked up, the tested form may be a part): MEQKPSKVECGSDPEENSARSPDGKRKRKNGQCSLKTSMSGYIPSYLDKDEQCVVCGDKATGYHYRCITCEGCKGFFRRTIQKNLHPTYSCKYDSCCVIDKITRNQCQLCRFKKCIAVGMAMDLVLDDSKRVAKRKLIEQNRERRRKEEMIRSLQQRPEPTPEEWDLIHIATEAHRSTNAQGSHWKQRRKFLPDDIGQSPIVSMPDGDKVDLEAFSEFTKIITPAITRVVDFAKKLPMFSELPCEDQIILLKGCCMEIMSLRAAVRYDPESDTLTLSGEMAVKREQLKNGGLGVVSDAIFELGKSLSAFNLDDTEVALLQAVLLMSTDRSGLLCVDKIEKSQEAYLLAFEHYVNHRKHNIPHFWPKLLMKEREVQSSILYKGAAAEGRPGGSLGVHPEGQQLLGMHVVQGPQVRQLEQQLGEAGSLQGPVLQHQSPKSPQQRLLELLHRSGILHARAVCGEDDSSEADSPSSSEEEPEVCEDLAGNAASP
Summary of the method: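 Measured here is mRNA from a GAL4-UAS reporter in transfected HepG2 cells carrying a Gal4-fused receptor, 24 h post-dose. DMSO served as negative control and baseline.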

[6] = read-out: E-selectin (Homo sapiens) (UniProt P16581); assay: BSK_3C_Eselectin: BioMAP Diversity Plus: 3C Assay for Eselectin Biomarker Activity (AID 2283015; active = hit-call score of the fitted dose curve at least 0.9, where 1 is the maximum; inactive = score below 0.9); conditions: primary human endothelial cells (HUVEC); actives raise or lower the signal
Summary of the method: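 Endpoint derived by bidirectional fitting against DMSO vehicle; signal is ELISA-detected E-selectin from primary HUVEC at 24 h post-dosing, with parallel SRB staining (0.1% SRB, 560 nm) flagging cytotoxicity.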

[7] = biological target: human RAR-related Orphan Receptor gamma (RORg), RORC (gene 6097) (UniProt P51449); assay: ATG_RORg_TRANS: Attagene TRANS-FACTORIAL HepG2 Assay for human RAR-related Orphan Receptor gamma (RORg) (AID 2283011)
human RAR-related Orphan Receptor gamma (RORg), RORC (gene 6097), sequence (P51449 whole entry, looked up, the tested form may be a part): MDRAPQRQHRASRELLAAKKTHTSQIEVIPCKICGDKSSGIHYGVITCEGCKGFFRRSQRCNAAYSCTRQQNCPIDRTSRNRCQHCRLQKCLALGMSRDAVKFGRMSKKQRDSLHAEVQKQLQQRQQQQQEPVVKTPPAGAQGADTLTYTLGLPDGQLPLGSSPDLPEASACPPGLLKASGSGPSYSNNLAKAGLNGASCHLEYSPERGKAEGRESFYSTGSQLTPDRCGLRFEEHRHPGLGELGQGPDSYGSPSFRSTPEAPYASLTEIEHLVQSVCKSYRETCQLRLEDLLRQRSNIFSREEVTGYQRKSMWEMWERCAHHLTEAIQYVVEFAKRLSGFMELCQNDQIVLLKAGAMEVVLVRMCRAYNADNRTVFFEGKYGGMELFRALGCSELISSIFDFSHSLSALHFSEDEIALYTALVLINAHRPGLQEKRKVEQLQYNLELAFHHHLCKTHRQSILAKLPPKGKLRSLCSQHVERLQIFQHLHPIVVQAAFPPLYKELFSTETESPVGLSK
Summary of the method: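 Chimeric RORg-Gal4 transactivation in transfected HepG2; 24 h exposure; RT-PCR/capillary electrophoresis readout of reporter mRNA, DMSO baseline.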

[8] = biological target: human Retinoic Acid Receptor gamma (RARg), RARG (gene 5916) (UniProt P13631); assay: ATG_RARg_TRANS: Attagene TRANS-FACTORIAL HepG2 Assay for human Retinoic Acid Receptor gamma (RARg) (AID 2283009);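 as to AC50: AC50 is for reporter induction above DMSO meaning RARg activation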
human Retinoic Acid Receptor gamma (RARg), RARG (gene 5916), sequence (P13631 whole entry, looked up, the tested form may be a part): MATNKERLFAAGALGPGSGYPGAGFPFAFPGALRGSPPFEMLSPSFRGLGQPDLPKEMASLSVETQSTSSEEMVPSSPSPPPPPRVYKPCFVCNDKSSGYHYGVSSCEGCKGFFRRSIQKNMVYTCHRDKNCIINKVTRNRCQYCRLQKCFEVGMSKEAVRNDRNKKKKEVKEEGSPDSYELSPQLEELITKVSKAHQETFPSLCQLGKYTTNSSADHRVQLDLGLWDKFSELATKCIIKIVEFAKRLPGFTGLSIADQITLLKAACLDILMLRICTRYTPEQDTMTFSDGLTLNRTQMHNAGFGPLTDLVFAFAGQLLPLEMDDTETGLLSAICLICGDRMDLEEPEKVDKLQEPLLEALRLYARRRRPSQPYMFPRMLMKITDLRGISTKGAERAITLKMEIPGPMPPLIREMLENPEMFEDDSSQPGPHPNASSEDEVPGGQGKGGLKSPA
Summary of the method: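 HepG2 transiently transfected with GAL4-UAS reporter units and chimeric NR-Gal4 constructs; 24 h compound exposure. Reporter mRNA quantified by RT-PCR, FAM labeling, HpaI digestion and capillary electrophoresis; gain-of-signal versus DMSO.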

[9] = biological target: human RAR-related Orphan Receptor beta (RORb), RORB (gene 6096) (UniProt Q92753); assay: ATG_RORb_TRANS: Attagene TRANS-FACTORIAL HepG2 Assay for human RAR-related Orphan Receptor beta (RORb) (AID 2283010)
human RAR-related Orphan Receptor beta (RORb), RORB (gene 6096), sequence (Q92753 whole entry, looked up, the tested form may be a part): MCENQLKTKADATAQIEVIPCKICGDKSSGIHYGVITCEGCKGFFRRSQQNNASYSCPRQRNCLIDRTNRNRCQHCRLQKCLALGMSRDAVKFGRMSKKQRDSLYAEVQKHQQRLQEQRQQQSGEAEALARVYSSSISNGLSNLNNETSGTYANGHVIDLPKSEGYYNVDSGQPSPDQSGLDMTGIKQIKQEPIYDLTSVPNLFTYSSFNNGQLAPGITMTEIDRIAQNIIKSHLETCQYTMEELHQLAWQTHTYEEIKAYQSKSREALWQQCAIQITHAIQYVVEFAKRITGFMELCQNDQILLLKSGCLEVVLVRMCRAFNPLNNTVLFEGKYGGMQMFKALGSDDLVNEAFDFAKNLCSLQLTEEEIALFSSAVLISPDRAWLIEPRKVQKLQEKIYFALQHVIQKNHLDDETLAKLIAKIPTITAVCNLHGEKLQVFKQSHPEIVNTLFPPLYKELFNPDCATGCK
Summary of the method: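 HepG2 cells transiently transfected with GAL4-UAS reporter units expressing chimeric NR-Gal4 protein; reporter mRNA measured 24 h after dosing by RT-PCR, 6-FAM labelling and capillary electrophoresis. Gain-of-signal fitted relative to DMSO baseline.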

[10] = biological target: Nuclear receptor subfamily 1 group I member 2 (Homo sapiens) (UniProt O75469); assay: ATG_PXR_TRANS: Attagene TRANS-FACTORIAL HepG2 Assay for human Pregnane X Receptor (PXR) (AID 2283008)
Nuclear receptor subfamily 1 group I member 2 (Homo sapiens), sequence (O75469 whole entry, looked up, the tested form may be a part): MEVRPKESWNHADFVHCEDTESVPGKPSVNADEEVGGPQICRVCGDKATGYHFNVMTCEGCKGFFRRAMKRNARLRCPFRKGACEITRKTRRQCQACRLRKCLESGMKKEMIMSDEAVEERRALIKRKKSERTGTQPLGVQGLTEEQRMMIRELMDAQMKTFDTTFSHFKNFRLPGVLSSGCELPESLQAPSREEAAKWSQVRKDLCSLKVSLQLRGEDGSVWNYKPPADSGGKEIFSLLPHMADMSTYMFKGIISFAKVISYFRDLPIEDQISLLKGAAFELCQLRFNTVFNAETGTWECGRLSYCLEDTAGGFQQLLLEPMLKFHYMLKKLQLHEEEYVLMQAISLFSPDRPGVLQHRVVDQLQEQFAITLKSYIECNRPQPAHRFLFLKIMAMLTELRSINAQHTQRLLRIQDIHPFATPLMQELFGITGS
Summary of the method: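 HepG2 cells transiently transfected with GAL4-UAS reporter units and PXR-Gal4 chimera, exposed 24 h. Reporter mRNA quantified by RT-PCR, fluorescent labelling, HpaI digestion and capillary electrophoresis; gain of signal vs DMSO.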

Measured: AC50

E-selectin (Homo sapiens), sequence (P16581 whole entry, looked up): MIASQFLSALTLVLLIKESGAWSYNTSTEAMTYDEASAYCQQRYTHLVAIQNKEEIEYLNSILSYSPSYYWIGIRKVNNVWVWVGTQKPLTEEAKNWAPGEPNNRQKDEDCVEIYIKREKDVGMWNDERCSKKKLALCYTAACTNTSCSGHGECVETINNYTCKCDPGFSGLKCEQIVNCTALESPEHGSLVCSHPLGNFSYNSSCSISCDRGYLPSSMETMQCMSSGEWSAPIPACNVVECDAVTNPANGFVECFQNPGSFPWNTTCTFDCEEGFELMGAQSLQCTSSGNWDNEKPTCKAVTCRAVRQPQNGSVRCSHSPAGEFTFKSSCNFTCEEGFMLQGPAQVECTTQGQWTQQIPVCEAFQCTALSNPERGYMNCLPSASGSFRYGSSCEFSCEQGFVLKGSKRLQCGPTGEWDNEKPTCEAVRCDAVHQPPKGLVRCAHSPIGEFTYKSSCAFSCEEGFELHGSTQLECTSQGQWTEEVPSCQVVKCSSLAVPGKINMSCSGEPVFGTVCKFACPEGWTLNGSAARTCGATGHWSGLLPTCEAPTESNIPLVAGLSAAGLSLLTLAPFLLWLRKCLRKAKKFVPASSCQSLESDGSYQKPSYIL

CCOC(=O)CC(CC(=O)OCC)(OC(C)=O)C(=O)OCC
inactive: [1] | [3] | [4] | [5] | [6]
active: [2] 52.3 µM

CCOc1cccc(-n2cc(C(=O)N3CCN(c4cc(C(=O)O)c5ccccc5c4)CC3)nc2-c2ccc(C)cc2)c1
inactive: [3] | [5] | [6]
active: [1] 13.5 µM | [2] 7.92 µM

CCCCCCCCCCCCc1ccccc1
active: [4] 61.2 µM
inactive: [1] | [2] | [7] | [3] | [6]

CC(C)c1cccc(C(C)C)c1N1C(=O)c2ccc(O)cc2C1=O
active: [1] 3.32 µM | [6] 36.5 µM
inactive: [2] | [8] | [3] | [4]

C=CC(=C)CCC=C(C)C
inactive: [1] | [7] | [4] | [6]
active: [2] 100 µM

Cn1c(=O)cc(Oc2ccc(F)cc2F)c2cnc(NCC(C)(C)O)nc21
inactive: [1] | [3] | [4] | [5] | [6]
active: [2] 6.3 µM

COc1cccc(-c2ccc(/C=C\CN3CCCCCC3)cc2Cl)c1
active: [1] 14.2 µM | [6] 28.6 µM
inactive: [2] | [7] | [3] | [5]

COc1ccc(/C=C/S(=O)(=O)NC(=O)c2ccc(C)cc2Cl)cc1
active: [1] 7.08 µM | [2] 23.7 µM
inactive: [9] | [7] | [3] | [6]

COc1ccc(-n2nc(C(F)F)cc2-c2ccc(S(C)=O)cc2)cc1 (stereo unspecified)
inactive: [1] | [2] | [8] | [3] | [4] | [6]

O=c1n(CC2CO2)c(=O)n(CC2CO2)c(=O)n1CC1CO1 (stereo unspecified)
inactive: [2] | [9] | [5]
active: [1] 1.46 µM | [6] 16.1 µM

CC(C)=CCCC(C)=CC=O
active: [2] 21 µM
inactive: [1] | [7] | [3] | [4] | [6]

CC/C(=C\C(=N/O)C(N)=O)C(C)[N+](=O)[O-] (stereo unspecified)
active: [2] 28.1 µM
inactive: [1] | [9] | [7] | [3] | [6]

CNCc1ccc(NC(=O)c2c[nH]c3c2C(=O)CCC3)cc1
inactive: [1] | [2] | [8] | [3] | [5] | [6]

Cc1ccc(S(=O)(=O)O)cc1C
inactive: [1] | [2] | [3] | [4] | [6]

CC(C)=CCC/C(C)=C\CO
inactive: [1] | [3] | [6]
active: [2] 36.5 µM

Nc1ccc(Nc2ccccc2)cc1
inactive: [2] | [3]
active: [1] 3.97 µM | [6] 5.7 µM

CCCCC(CC)COC(=O)CCCCCCCCC(=O)OCC(CC)CCCC (stereo unspecified)
not listed: [5] | [8] | [10]
inactive: all other assays above

O=C(O)c1cc(N=Nc2ccc(S(=O)(=O)Nc3ccccn3)cc2)ccc1O
inactive: [1] | [9] | [3] | [4] | [6]
active: [2] 57.4 µM

COc1ccc2sc(C(=O)Nc3nnn[nH]3)c(OC(C)C)c2c1
active: [1] 9.42 µM | [2] 22.9 µM | [6] 19.9 µM
inactive: [7] | [3] | [4]

CCCC(=O)OCC
inactive: [1] | [2] | [4] | [6]

CC(=O)OC[C@H]1O[C@@](COC(C)=O)(O[C@H]2O[C@H](COC(C)=O)[C@@H](OC(C)=O)[C@H](OC(C)=O)[C@H]2OC(C)=O)[C@@H](OC(C)=O)[C@@H]1OC(C)=O
inactive: [1] | [3] | [4] | [6]

CC(=O)OCCC(C)C
inactive: [1] | [9] | [4] | [6]

Cn1c(=O)c2c(ncn2C)n(C)c1=O
inactive: [1] | [9] | [3] | [4] | [6]

CC[C@H]1OC(=O)[C@H](C)[C@@H](O[C@H]2C[C@@](C)(OC)[C@@H](O)[C@H](C)O2)[C@H](C)[C@@H](O[C@@H]2O[C@H](C)C[C@H](N(C)C)[C@H]2O)[C@](C)(O)C[C@@H](C)C(=O)[C@H](C)[C@@H](O)[C@]1(C)O
inactive: [1] | [10] | [9] | [4] | [5] | [6]

CC[C@H](C)C(=O)O[C@H]1C[C@@H](C)C=C2C=C[C@H](C)[C@H](CC[C@@H]3C[C@@H](O)CC(=O)O3)[C@H]21
active: [1] 13.6 µM | [6] 31.6 µM
inactive: [2] | [4]

Cc1ccc(O)cc1
inactive: [1] | [6]

CN(C)c1ccc(N=NS(=O)(=O)O)cc1
inactive: [1] | [3] | [4] | [5] | [6]

Nc1nc2ncc(CNc3ccc(C(=O)N[C@@H](CCC(=O)O)C(=O)O)cc3)nc2c(=O)[nH]1
inactive: [1] | [9] | [7] | [3] | [5] | [6]

C[C@](N)(Cc1ccc(O)c(O)c1)C(=O)O
inactive: [1] | [4] | [5] | [6]

CC(C)CC(C)(O)C#CC(C)(O)CC(C)C (stereo unspecified)
inactive: [1] | [8] | [3] | [4] | [5] | [6]

COCCOc1cc2cc(C(=O)NC3CCN(C(C)C)CC3)n(CC(=O)Nc3ccc(Cl)cn3)c2cn1
inactive: [1] | [8] | [9] | [3] | [4] | [6]

Fc1ccccc1[C@@H](F)COC1CCC(Nc2ncnc3[nH]ncc23)CC1 (stereo partly specified)
active: [1] 29.3 µM
inactive: [2] | [6]

CNS(=O)(=O)c1cc(C(=O)N2CCC(CCN3C4CCC3CC(n3c(C)nc5ccccc53)C4)(c3cccc(F)c3)CC2)c(Cl)cc1F (stereo unspecified)
inactive: [8] | [7] | [4] | [5] | [6]
active: [1] 15.4 µM

C1=CCCC=CCCC=CCC1
inactive: [1] | [3] | [6]
active: [8] 26.9 µM | [4] 63.5 µM

On1ccccc1=S
inactive: [9] | [7] | [3] | [5]
active: [1] 4.91 µM | [6] 18.3 µM

CC(O)CN(CCN(CC(C)O)CC(C)O)CC(C)O (stereo unspecified)
inactive: [1] | [7] | [3] | [4] | [6]

CC1=CC(=O)CC(C)(C)C1
inactive: [1] | [10] | [9] | [6]

COC(=O)c1ccccc1O
active: [10] 24.9 µM | [4] 2.1 µM
inactive: [1] | [8] | [3] | [6]

Cc1ccc(N)cc1O
inactive: [1] | [10] | [9] | [7] | [4] | [6]

O=C1CCC(N2C(=O)c3ccccc3C2=O)C(=O)N1 (stereo unspecified)
inactive: [1] | [2] | [5] | [6]

CC1(C)C(=O)N(Br)C(=O)N1Br
inactive: [1] | [4] | [6]

NC(=O)NO
inactive: [1] | [10] | [9] | [7] | [6]

Cc1[nH]cnc1C[C@H]1CCc2c(C)c3ccccc3n2C1=O
active: [1] 26.1 µM
not listed: [2] | [7] | [9]
inactive: all other assays above

CC(C)CCCCCCCOC(=O)CCCCC(=O)OCCCCCCCC(C)C
inactive: [1] | [8] | [7] | [6]
active: [4] 100 µM

O=C1CCCCCN1
inactive: [1] | [8] | [7] | [3] | [6]

Nc1cccc(N)c1
not listed: [2] | [4] | [10]
inactive: all other assays above

COC(=O)CC(=O)OC
inactive: [1] | [3] | [6]

O=C(O)CC(O)C(=O)O (stereo unspecified)
inactive: [1] | [8] | [3] | [6]

CCCCC(CC)COC(=O)c1ccc(C(=O)OCC(CC)CCCC)cc1 (stereo unspecified)
active: [4] 49.7 µM
not listed: [2] | [3] | [10]
inactive: all other assays above

CCOCCO
inactive: [1] | [6]
